# PMC4336329 (PLoS ONE, 2015)
# The campaign covered roughly 310,000 compounds. About 14,000 (4.5%) showed an effect of 50% or more. Effects have a minus sign here. What follows is part of a selection rich in strong results, with near analogues and random picks from the rest.
# Target: human ether-à-go-go-related gene (hERG) potassium channel (human, UniProt Q12809)
# Assay: primary screen, population patch clamp on CHO cells stably expressing hERG; higher = less effect of the substance
# 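Also: peak tail current of the secondary pulse compared with the same well before compound.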
# Chain of human ether-à-go-go-related gene (hERG) potassium channel (Q12809 whole entry, looked up): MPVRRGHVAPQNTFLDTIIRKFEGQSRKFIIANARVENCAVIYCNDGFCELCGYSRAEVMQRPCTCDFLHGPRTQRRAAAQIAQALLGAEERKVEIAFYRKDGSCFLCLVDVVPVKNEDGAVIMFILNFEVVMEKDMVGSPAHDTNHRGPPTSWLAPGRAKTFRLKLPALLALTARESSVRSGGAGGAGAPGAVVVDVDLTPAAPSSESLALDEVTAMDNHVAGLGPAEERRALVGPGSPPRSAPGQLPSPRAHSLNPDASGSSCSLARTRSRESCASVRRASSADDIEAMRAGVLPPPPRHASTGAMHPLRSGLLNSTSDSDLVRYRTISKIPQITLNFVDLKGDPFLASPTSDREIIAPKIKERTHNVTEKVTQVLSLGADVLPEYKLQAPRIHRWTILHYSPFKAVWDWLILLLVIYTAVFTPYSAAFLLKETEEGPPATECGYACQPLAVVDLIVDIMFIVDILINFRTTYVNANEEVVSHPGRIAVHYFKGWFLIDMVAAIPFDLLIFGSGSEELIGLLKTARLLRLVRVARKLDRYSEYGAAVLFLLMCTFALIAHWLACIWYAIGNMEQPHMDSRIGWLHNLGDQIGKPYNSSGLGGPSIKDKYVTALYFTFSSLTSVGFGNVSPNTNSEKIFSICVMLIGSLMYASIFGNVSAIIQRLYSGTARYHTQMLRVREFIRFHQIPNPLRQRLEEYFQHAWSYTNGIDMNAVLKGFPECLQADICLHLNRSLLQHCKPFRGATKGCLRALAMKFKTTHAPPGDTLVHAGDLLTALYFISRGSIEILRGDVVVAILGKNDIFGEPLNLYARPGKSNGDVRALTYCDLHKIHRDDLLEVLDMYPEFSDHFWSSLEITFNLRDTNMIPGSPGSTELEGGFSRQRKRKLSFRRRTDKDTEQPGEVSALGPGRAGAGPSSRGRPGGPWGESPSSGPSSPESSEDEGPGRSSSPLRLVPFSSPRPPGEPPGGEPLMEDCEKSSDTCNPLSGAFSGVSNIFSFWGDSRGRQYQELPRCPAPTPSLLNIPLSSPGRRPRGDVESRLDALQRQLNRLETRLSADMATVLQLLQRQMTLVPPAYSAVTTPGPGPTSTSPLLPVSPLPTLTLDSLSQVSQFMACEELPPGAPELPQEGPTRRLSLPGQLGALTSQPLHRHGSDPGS
row,SMILES,"hERG current change (%, negative = inhibition) at 10uM [%]"
1,CCn1cc(CNC(=O)/C=C/c2ccc([N+](=O)[O-])cc2)c(C)n1,-33
2,CC(=O)Nc1ccc(NC(=O)c2ccc([N+](=O)[O-])cc2Cl)cc1,6.15
3,CCOC(=O)c1nnn(CC(=O)Nc2cccc(Cl)c2C)c1C(=O)OCC,4.51
4,O=C(CN1CCN(c2ccc([N+](=O)[O-])cc2)CC1)Nc1nccs1,-65.6
5,COc1ccccc1CCNCc1ccc(OC)c(OC)c1OC.O=C(O)C(=O)O,15.5
6,CCn1cc(CN2CCC(n3nccc3NC(=O)C3CCCC3)CC2)c(C)n1,-12.4
7,CN(Cc1cn(C)nc1-c1ccc(Oc2ccccc2)cc1)Cc1cnc2ccccn12,-54
8,Cc1ccc2c(CN(C)Cc3cccc(Cl)c3)cc(=O)oc2c1C,12
9,CCC(=O)/C=C1\Sc2ccccc2N1CC,-3.72
10,COc1cc(C)c(NC(=O)COc2cccc3c2OC(C)(C)C3)cc1OC,-7.8
11,CCN1C(=O)/C(=C/c2cc(C)n(C)c2C)SC1=Nc1ccc(OC)cc1,9.24
12,Cc1ccc(C(=O)N/C(=C/c2ccc(Cl)cc2)C(=O)NCC2CCCO2)cc1 (stereo not drawn),-48.7
13,Cc1cc2oc(=O)cc(CN3CCN(S(=O)(=O)/C=C/c4ccccc4)CC3)c2cc1C,1.24
14,CCOc1ccc(NC(=O)C2CCCN2S(=O)(=O)c2ccc3c(c2)C(C)(C)C(=O)N3C)cc1 (stereo not drawn),-6.75
15,O=S(=O)(c1ccccc1)N1CCN(c2nc(-c3cccs3)nc3ccccc23)CC1,9.84
16,O=C1C(=O)N(CCCN2CCOCC2)C(c2ccc(F)cc2)/C1=C(/O)c1ccccc1 (stereo not drawn),23
17,COC(=O)c1cc(S(=O)(=O)N2CCN(c3ccc([N+](=O)[O-])cc3)CC2)c[nH]1,-53.9
18,O=C(NCc1ccccc1)C1CCCN(c2cnccn2)C1 (stereo not drawn),-28.9
19,COc1ccc(N(CC(=O)NCc2ccc(Cl)cc2)S(=O)(=O)c2c(C)noc2C)cc1,15.1
20,COc1ccc(C(=O)C2CCCN(Cc3ccc4nonc4c3)C2)cc1F (stereo not drawn),-41.1
21,CC(C)CN1CCC(=O)N([C@H](CO)Cc2ccccc2)CC1,6.64

row,SMILES,"hERG current change (%, negative = inhibition) at 10uM [%]"
1,Cc1ccc(NC(=O)CCN2C(=O)C3C4CCC(C4)C3C2=O)cc1[N+](=O)[O-] (stereo not drawn),-0.749
2,CCCCn1c(SCC(=O)OCC)nc2c1c(=O)[nH]c(=O)n2C,-41.9
3,Cc1ccc(-c2ccc(/C=N/NC(=O)CN3CCCC3)o2)cc1Cl,-90.2
4,COc1cccc(C(=O)C2CCCN(Cc3cccc(-n4cccn4)c3)C2)c1 (stereo not drawn),-64.5
5,COc1ccc(/C=N/NC(=O)C2CC2)c(OC)c1OC,12.9
6,Cl.N=c1n(Cc2ccccc2Cl)c2ccccc2n1CC(O)c1ccco1 (stereo not drawn),-56.7
7,COCCNC(C(=O)Nc1ccc([N+](=O)[O-])cc1Br)c1ccccc1 (stereo not drawn),-74
8,CN(C)CC(=O)c1c(N)n(Cc2ccccc2)c(=O)n(C)c1=O,-7.58
9,CCOC(=O)c1sc(NC(=O)COc2ccc3c(c2)OCO3)nc1C,7.47
10,O=c1[nH]c2ccccc2n1C1CCCCC1,-5.49
11,Cc1ccc(C)n1NC(=O)c1cccs1,9.98
12,O=C1CN=C(c2ccccc2)c2cc(Br)ccc2N1Cc1cc(=O)n2ccccc2n1,-51.7
13,COc1cccc(CNS(=O)(=O)c2cc3c(cc2C)NC(=O)CO3)c1,-25.4
14,CC1(C)CC(=O)C([N+](=O)[O-])=C(NCCCC(=O)O)C1.O,15
15,Cc1ccc(S(=O)(=O)N2CCN(C(=O)c3ccccc3)CC2)cc1,-31
16,O=C1CN(C(=O)CSc2ccc(-c3ccc(F)cc3)nn2)c2ccccc2N1,-42.5
17,O=C(C1COc2ccccc2O1)N1CCN(c2ccccc2Cl)CC1 (stereo not drawn),1.69
18,O=C(Cn1cc(C(=O)C2CC2)c2ccccc21)Nc1ccc(F)cc1,-20.5
19,CC(C)(C)c1ccc(/C=C2/SC(N3CCCC3)=NC2=O)cc1,-51.1
20,Cc1c(C#N)c2ccccc2n1CC(=O)NCCc1c[nH]c2ccccc12,-2.5
21,COc1ccc(-c2noc(C3CCCN(C(=O)c4ccc(F)cc4)C3)n2)cc1 (stereo not drawn),-35.3

row,SMILES,"hERG current change (%, negative = inhibition) at 10uM [%]"
1,COc1ccc(C(=O)N2CCN(Cc3ccccc3[N+](=O)[O-])CC2)cc1.O=C(O)C(=O)O,-58.9
2,CCC(C)NC(=O)c1cn(CC)c2ccc(S(=O)(=O)N(C)C)cc2c1=O (stereo not drawn),1.45
3,O=C(O)/C=C/c1ccc2c(c1)OCCO2,-25
4,O=S1(=O)CCC(N=Nc2c(O)n(Cc3ccccc3)c3ccccc23)C1 (stereo not drawn),-25.1
5,CS(=O)(=O)O.CSc1ccc2c(c1)C(N1CCN(C)CC1)Cc1ccccc1S2 (stereo not drawn),-65.9
6,CN1CCc2c(sc(NC(=O)C3CCN(S(=O)(=O)c4cccs4)CC3)c2C(N)=O)C1.Cl,-30.8
7,Cc1cccc(-c2nc(Nc3cccc(O)c3)c3ccccc3n2)c1,21.8
8,CCn1ccnc1CN(C)Cc1cn(-c2cccc(C)c2)nc1-c1cccc(F)c1,-18.3
9,C=CCOc1ccccc1/C=N/NC(=O)c1ccc(Cl)cc1Cl,-6.98
10,Cc1ccc2nc3c(c(Nc4ccccc4)c2c1)CCC3.Cl,-71.7
11,COc1ccccc1CNC(=O)Cn1cccc1C(=O)c1ccccc1,8.74
12,CCOc1ccc2[nH]c3c(N4CCN(C(=O)c5ccco5)CC4)ncnc3c2c1,-58.4
13,O=C(c1cccs1)N1CCN(c2ccccc2)CC1,-0.00412
14,CCOC(=O)c1sc2ncnc(N3CCN(C)CC3)c2c1C,-24.3
15,COc1ccc(N(C(=O)c2ccncc2)S(=O)(=O)c2ccc(Cl)cc2)cc1,-26.4
16,NC(=O)c1ccccc1NCC(=O)c1ccc(Cl)cc1,16.4
17,CCCn1c2ccccc2c2cnn(CC(=O)NCCOC)c(=O)c21,-5.71
18,COCc1cc(CN2CCCC(C(=O)Nc3cccc(-n4cnnn4)c3)C2)ccc1OC (stereo not drawn),-6.58
19,CC1CCN(CC(O)COc2cccc(F)c2)CC1 (stereo not drawn),-24.8
20,CCCc1[nH]n(-c2ccc([N+](=O)[O-])cc2)c(=O)c1C=NCCc1ccc(OC)c(OC)c1,-19.4
21,CCc1ccc(NC(=O)c2cnn(-c3ccccc3)c2C2CCNCC2)cc1.Cl,-60

row,SMILES,"hERG current change (%, negative = inhibition) at 10uM [%]"
1,Cc1cccn2c(NCc3ccc4c(c3)OCO4)c(-c3ccc(O)cc3)nc12,-22.6
2,Cc1ccc2nc(N(CCN(C)C)C(=O)/C=C/c3cccs3)sc2c1.Cl,-40.3
3,CCN(CC)CCC(c1cc(OC)c(OC)c(OC)c1)c1c(OC)cc(OC)c2c(C)cc(=O)oc12 (stereo not drawn),-48.5
4,COc1ccc(C(=O)C2CN(c3ccccc3)CC2c2ccc(Cl)cc2)cc1 (stereo not drawn),-4.84
5,CCCCn1c(=NC(C)=O)c(C#N)cc2c(=O)n3cccc(C)c3nc21,-31
6,CC(C)Oc1ccc(C(=O)CCN2CCCCC2)cc1,-20.9
7,CCOc1ccc(NC(=O)C(=O)NCCN2CCN(S(=O)(=O)c3ccc(C)cc3)CC2)cc1,8.62
8,O=C(NCC1CCCO1)C1CCN(c2ccc(S(=O)(=O)N3CCCC3)cc2)CC1 (stereo not drawn),-4.69
9,CCOc1ccc(NC(=O)CN2CCC(n3cnc4cc(F)ccc43)CC2)cc1,-74.3
10,Cc1sc2ncnc(N3CCC(C(=O)NNC(=O)COc4cccc(C(F)(F)F)c4)CC3)c2c1C,-40
11,O=C(Nc1cccc(Cl)c1)Nc1ccccc1NS(=O)(=O)c1cccs1,24
12,Cc1cccc(C)c1OCC(=O)N/N=C/c1cc2c(cc1[N+](=O)[O-])OCO2,-4.6
13,CCOCCCNC(=O)c1ccc(-n2c(=S)[nH]c3ccccc3c2=O)cc1,10.8
14,OC(CN=c1sc2ccccc2n1CC(O)COc1ccccc1)COc1ccccc1 (stereo not drawn),-1.46
15,CCCN(CC(=O)Nc1ccc(F)c(F)c1F)C(=O)c1ccc(N2CCCC2=O)cc1,-4.37
16,CN(C)CCCNC(=O)N1c2ccccc2Sc2ccccc21,1.39
17,O=C(Nc1nc2ccccc2s1)C1CC(=O)N(c2ccccc2)C1 (stereo not drawn),-11.2
18,COc1ccc(N(C(=O)c2cccnc2)S(=O)(=O)c2cc(OC)ccc2OC)cc1,-21.8
19,C=CCn1c(C)cc(C(=O)CSc2nnc(NCc3ccccc3)s2)c1C,-8.54
20,CN(C)CCCNC(=O)c1cc(C(=O)c2ccccc2)c[nH]1,10.5
21,N#CSc1ccc2oc(C3=NCCN3)cc2c1,0.521
